GLP-1R inv ag = qHTS of GLP-1 Receptor Inverse Agonists (Inhibition Mode). HEK293 GLP-1R CRE-luciferase, luminescence, 24 h; GLP-1R form is constitutively active. Potency, µM (titrated, usually from 38.3 µM), for inactives: at the top dose activity change, negative = inhibition, actives largely listed as inhibitors. 410,000 compounds, 1.6% hits. AID 624417, 2012; also: potency is read from the fitted curve at half-maximal effect; % is scaled to controls: 0 for no effect and ±100 for the full control effect; nearly all actives have a fitted effect of over 55% in size
Target sequence (P43220 whole entry, looked up): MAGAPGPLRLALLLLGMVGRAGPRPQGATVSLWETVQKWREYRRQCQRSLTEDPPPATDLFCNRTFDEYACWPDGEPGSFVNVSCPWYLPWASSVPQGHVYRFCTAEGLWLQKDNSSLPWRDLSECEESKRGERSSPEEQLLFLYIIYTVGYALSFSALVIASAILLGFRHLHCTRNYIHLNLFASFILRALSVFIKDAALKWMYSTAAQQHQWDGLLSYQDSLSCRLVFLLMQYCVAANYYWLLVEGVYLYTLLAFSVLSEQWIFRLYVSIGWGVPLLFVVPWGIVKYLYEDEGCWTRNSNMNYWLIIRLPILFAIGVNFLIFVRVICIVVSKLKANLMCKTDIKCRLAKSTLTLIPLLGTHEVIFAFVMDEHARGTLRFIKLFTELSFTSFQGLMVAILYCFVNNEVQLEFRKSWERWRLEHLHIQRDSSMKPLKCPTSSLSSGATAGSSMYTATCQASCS
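Readout was luciferase luminescence, measured 12 min after detection reagent at room temperature. Beforehand, GLP-1R reporter HEK293 cells had sat 12 h, then received compounds for 24 hr at 37 deg C.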
D3 ag = qHTS of D3 Dopamine Receptor Agonist: qHTS; D(3) dopamine receptor (Homo sapiens), P35462; max activation, %; 410,000 compounds, 0.58% hits; AID 652048, 2013; D3R DiscoveRx beta-arrestin cells, luminescence, 90 min; in the data active = max activation above about 30%; also: 0% is about no effect
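Cells at 1500/well, incubated overnight, then treated with pinned compounds (dopamine as control) for 90 min at 37 degrees C. DiscoveRx reagent added for 30 - 60 minutes at room temperature; luminescence read.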
D3 antag = qHTS of D3 Dopamine Receptor Antagonist: qHTS; D(3) dopamine receptor (Homo sapiens), P35462; D3R cells, DiscoveRx beta-arrestin luminescence, antagonist mode; stronger effect = lower value; max response, negative = inhibition, %; 360,000 compounds, 2.5% hits; AID 652054, 2013; in the data active = max response below about -50%; inconclusive = no clear call, values can overlap the other calls; also: % is scaled to controls: 0 for no effect and ±100 for the full control effect
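Cells expressing the human receptor were seeded at 1500 cells/well, incubated overnight at 37 degrees C in 5% CO2, then exposed to library compounds with dopamine controls for 90 minutes at 37 degrees C before luminescent detection.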
GLP-1R agonist = qHTS of GLP-1 Receptor Agonists | HEK293 GLP-1R CRE-luciferase, luminescence, 4-6 h; cells express a hypersensitive GLP-1R form | Potency, µM (series often up to 45.6 µM), without a hit: at the top dose activation, most hits filed as activators | Glucagon-like peptide 1 receptor (Homo sapiens), P43220 | 380,000 compounds, 0.007% hits; also: potency is read from the fitted curve at half-maximal effect; % of control where 0% means no effect
The depositor's hits bear a star; ? = inconclusive; / = no result shown; [ ] = remark or other dose. Compounds with a hit are over-represented: about 4.3% of the library has one in this group of screens. Unless noted, calls follow the shape of the dose curve; as a rule, active = well fitted curve in the direction sought with a large enough effect; inconclusive = small, poorly fitted or top-dose-only effect, or another doubt; inactive = no such curve, though single readings can be large; an effect the other way counts as inactive or inconclusive.

SMILES | GLP-1R inv ag | D3 ag | D3 antag | GLP-1R agonist
CCCc1cc(N2CCN(c3ccc(OC)cc3)CC2)n2cnnc2n1 | ? | 19 | / | /
COc1ccccc1CCNCc1cc2c(cc1[N+](=O)[O-])OCO2 | -16% | 1 | -56* | 10%
Cc1ccc2[nH]c(C)c(CCNCc3ccco3)c2c1 | ? | -10 | -25 | -6%
CN1CCN(Cc2cc(C(C)(C)C)c(O)c(C(C)(C)C)c2)CC1 | -21% | -9 | -82* | -14%
Cc1cccc(N2C(=O)CSC23C(=O)N(CC(=O)Nc2cccc(Cl)c2)c2ccccc23)c1 (stereo not drawn) | ? | 32* | / | -2%
CN1CCN(c2ccc([N+](=O)[O-])cc2Cl)CC1 | ? | -13 | -21 | 0%
COC(=O)[C@]12CCC(C)(C)C[C@H]1[C@H]1C(=O)C=C3[C@@]4(C)C=C(C#N)C(=O)C(C)(C)[C@@H]4CC[C@@]3(C)[C@]1(C)CC2 | / | -20 | / | /
O=C(NCc1ccc(Cl)cc1)C1CCN(C(=O)c2cnn(-c3ccccc3)c2-n2cccc2)CC1 | ? | 7 | / | /
C[C@H](CO)N1C[C@H](C)[C@H](CN(C)C(=O)N[C@H](C)c2ccccc2)OCc2ccccc2-c2c(n(C)c3ccccc23)C1=O | ? | -3 | -20 | 9%
COc1ccc2c(c1)C(c1ccc(N(CCCl)CCCl)cc1)=NCC2 | 10µM* | -14 | -19 | 17%
Fc1ccc(CCNCc2ccc(Br)cc2)cc1 | ? | -17 | -56* | 18%
C[CH2][Hg][S]c1ccccc1C(=O)O | ? | -41 | -64* | -11%
COc1ccccc1N1CCN(CCc2ccccc2)CC1 | -2% | -1 | -104* | -2%
Cc1ccsc1C(=O)C1CCCN(Cc2cnc(N3CCCC3)s2)C1 (stereo not drawn) | ? | -17 | -79* | 20%
O=C(c1cc(F)ccc1F)C1CCCN(Cc2cccc(Cl)c2)C1 (stereo not drawn) | 10µM* | -7 | -79* | 11%
COc1ccc(C(C)(C)C)cc1NC(=O)CCCn1c(=O)oc2ccccc21 | ? | -3 | -9 | -1%
CCCCCc1cc(O)c2c(c1)OC(C)(C)c1ccc(C)cc1-2 | / | -16 | / | -2%
Cc1ccccc1CN1CCN(Cc2ccccc2)CC1 | -22% | -16 | ? | 1%
COC(=O)C1=C(c2ccc(OC(F)(F)F)cc2)C[C@@H]2CC[C@H]1N2C(=O)NC1Cc2ccccc2C1 | 7% | 6 | 17 | 0%
CCCCCc1cc(O)c2c(c1)OC(C)(C)C1CC=C(C)CC21 (stereo not drawn) | / | / | / | -5%
COc1ccc(C(=O)NCCn2cc(SC(C)c3ccccc3)c3ccccc32)cc1OC (stereo not drawn) | ? | 2 | / | -5%
COc1ccccc1CNCC(=O)Nc1cc(S(=O)(=O)N2CCCCC2)ccc1C | ? | 15 | -51* | 3%
O=C(CN1CC=C(c2ccccc2)CC1)NC(=O)NCc1ccccc1 | -18% | -18 | -17 | 4%
CN(C)C1C(=O)C(C(N)=O)C(=O)C2(O)C(=O)C3C(=O)c4c(O)cccc4C(C)(O)C3C(O)C12 (stereo not drawn) | / | / | / | 2%
COC(=O)C1=C(c2ccc(OC(F)(F)F)cc2)C[C@@H]2CC[C@H]1N2C(=O)NC1CCCCC1 | 13µM* | 10 | 10 | 2%
SMILES | GLP-1R inv ag | D3 ag | D3 antag | GLP-1R agonist
COC1=CC=C2[C@H]3Cc4ccc(OC)c5c4[C@@]2(CCN3C)[C@H]1O5 | ? | -15 | -66* | 6%[19.8 µM]
COc1cc(C)c(CN2CC=C(c3ccc(F)cc3)CC2)cc1C | ? | -10 | -76* | -4%
Cc1ccc(C(c2nnnn2Cc2ccccc2)N2CC=C(c3ccc(F)cc3)CC2)cc1 (stereo not drawn) | ? | -15 | -16 | 6%
COc1ccc(CN(CCc2c[nH]c3ccccc23)Cc2ccc(OC)cc2)cc1 | 10µM* | -8 | -50* | -5%
COc1ccccc1N1CCN(C(=O)c2cc3c(-c4ccccc4F)nn(C)c3s2)CC1 | ? | 56* | / | /
COC(=O)C1(C(=O)OC)C[C@H](c2ccc(OC)cc2)N(Cc2ccccc2OC)[C@@H]1c1cccs1 | 10µM* | -1 | 7 | /
CCOP(=O)(OCC)Oc1cc(C)c(N(C)C)c(C)c1 | ? | 6 | 12 | 8%
C[C@]12CC[C@H]3[C@@H](CCC4=CC(=O)CC[C@@]43C)[C@@H]1CC[C@@H]2OC(=O)CCc1ccccc1 | / | 10 | / | /
CC1(C)S[C@@H]2[C@H](N3C(=O)C(c4ccccc4)NC3(C)C)C(=O)N2[C@H]1C(=O)O (stereo partly drawn) | / | -25 | / | /
COc1nn(CSP(=S)(OC)OC)c(=O)s1 | / | 5 | / | -5%[96 µM]
Clc1ccc(CC[C@H](Cn2ccnc2)Sc2c(Cl)cccc2Cl)cc1 | / | / | / | 18%[19.8 µM]
CCOc1cc(CNCCc2c[nH]c3ccccc23)cc(Cl)c1OCC | 11µM* | -29 | -76* | -5%
COc1ccc(CC(C)NCC(O)c2ccc(O)c(NC=O)c2)cc1 (stereo not drawn) | 60% | / | / | ?
Fc1ccc(CCNCc2cccc(Cl)c2)cc1 | ? | -29 | -56* | 17%
[O]=[Cr](=[O])([OH])[O][Cr](=[O])(=[O])[OH] | / | 7 | / | 1%
NC(=O)c1ccc(OCCC(O)N2CC=C(c3ccc(F)cc3)CC2)cc1 (stereo not drawn) | -3% | -26 | -57* | -3%
Cc1nc2ccccc2c(=O)n1-c1cccc(O)c1 | 24% | 0 | 6 | 15%
C[C@]12C[C@H]3S[C@H]3C[C@@H]1CC[C@@H]1[C@@H]2CC[C@]2(C)[C@@H](O)CC[C@@H]12 | / | 1 | / | /
CC(=O)Nc1cc(C(=O)N2CCC3(CC2)OCCO3)ccc1S(=O)(=O)c1ccc(C)cc1 | 6% | 5 | 5 | -9%
CCNC(=O)C1CCCN(Cc2cc(C(F)(F)F)ccc2Cl)CC1 (stereo not drawn) | ? | -20 | -76* | 7%
CC(=O)c1ccc2c(c1)N(CCCN(C)C)c1ccccc1S2 | ? | -96 | -108* | 5%
O=C(NCC1=C(c2cccc3ccccc23)C[C@@H]2CC[C@H]1N2Cc1ccco1)c1cccs1 | 10µM* | -13 | -51* | -8%
O=S(=O)(O)C(F)(F)C(F)(F)C(F)(F)C(F)(F)C(F)(F)C(F)(F)C(F)(F)C(F)(F)F | / | -15 | / | -1%[96 µM]
COc1nc(NC2CCCCC2)nc(NC(C)(C)C)n1 | ? | 6 | 15 | ?
On1ccccc1=S | 7.9µM* | -47 | -140* | -6%
Cc1ccccc1C1CC(=O)Nc2ccc3ccccc3c21 (stereo not drawn) | ? | 0 | / | -2%

Source: PubChem BioAssay
